Assay outcomes deposited in PubChem by National Center for Advancing Translational Sciences (NCATS).
Sm TGR block = qHTS Assay for the Inhibitors of Schistosoma Mansoni Peroxiredoxins | Schistosoma mansoni thioredoxin glutathione reductase (TGR), Q962Y6 | purified TGR, DTNB reduction, TNB absorbance 405 nm | Potency, µM (series often up to 114 µM), inactives show top-dose activity change, negative = inhibition, most hits filed as inhibitors | actives 3% (n = 360,000) | AID 485364, 2010; further: on the % scale 0 is the no-effect control and ±100 the full control effect; nearly all actives have a fitted effect of over 60% in size
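Kinetic colorimetric format: TGR-catalysed, NADPH-driven DTNB reduction monitored via TNB absorbance. Enzyme dispensed at 20 nM; compound exposure 15 min at room temperature before reaction start.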
SARS PLpro yeast = qHTS of Yeast-based Assay for SARS-CoV PLP | S. cerevisiae expressing SARS-CoV PLpro, growth rescue | Potency, µM (highest dose often 32.9 µM), for the others: top-dose activity, positive = growth rescue, actives largely listed as activators | actives 0.19% (n = 330,000) | AID 485353, 2010; calls by dose curve; further: 0% is about no effect; nearly all actives have a fitted effect of over 55% in size
AmpC no deterg = qHTS Inhibitors of AmpC Beta-Lactamase (assay without detergent); P00811; AmpC nitrocefin hydrolysis, absorbance 480 nm, 0.0001% Triton; Potency, µM (titrated, usually from 57.1 µM), without a hit: at the highest dose activity change, negative = inhibition, usual class: inhibitors; actives 0.52% (n = 330,000); AID 485341, 2010;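 further: plate controls were no compound for no effect and no enzyme for full effect; nearly all actives have a fitted effect of over 20% in size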
Target sequence (P00811 whole entry, looked up): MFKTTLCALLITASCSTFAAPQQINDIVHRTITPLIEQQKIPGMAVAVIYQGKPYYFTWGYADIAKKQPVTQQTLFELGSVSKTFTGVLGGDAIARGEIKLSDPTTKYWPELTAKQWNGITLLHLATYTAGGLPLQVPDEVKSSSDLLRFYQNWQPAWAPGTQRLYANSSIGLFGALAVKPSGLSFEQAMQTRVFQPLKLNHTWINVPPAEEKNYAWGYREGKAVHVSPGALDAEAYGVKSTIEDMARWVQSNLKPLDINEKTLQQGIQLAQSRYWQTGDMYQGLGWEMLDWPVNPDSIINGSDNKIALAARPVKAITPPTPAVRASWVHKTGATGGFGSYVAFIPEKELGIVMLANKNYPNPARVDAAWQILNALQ
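20 mM phosphate pH 7.0 + 0.01% (detergent screen) or 0.0001% Triton X-100; 5.3 nM AmpC reagent; cpd preinc 15 min RT; nitrocefin (800 uM stock) to start; A480 q20 s × 4 min; Activity was normalised to no-enzyme and no-compound control wells.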
AmpC inh detg = qHTS Inhibitors of AmpC Beta-Lactamase (assay with detergent) | actives 0.041% (n = 370,000) | AmpC hydrolysis of nitrocefin, absorbance 480 nm, 0.01% Triton | Potency, µM (series often up to 114 µM), for the others: at the highest dose activity change, negative = inhibition, hits mostly inhibitors | AID 485294, 2010 | P00811;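 further: 0% = no-compound wells and -100% = no-enzyme wells; nearly all actives have a fitted effect of over 25% in size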
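AmpC (5.3 nM in the dispensed reagent) in 20 mM phosphate pH 7.0 with 0.01% (detergent screen) or 0.0001% Triton X-100 was preincubated with compounds for 15 min at room temperature. Nitrocefin was then added from an 800 uM solution, and hydrolysis was followed at 480 nm.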
Pf growth 48h = Primary qHTS for delayed death inhibitors of the malarial parasite plastid, 48 hour incubation; P. falciparum luciferase growth in erythrocytes, 48 h; Potency, µM (series often up to 28.7 µM), without a hit: at the top dose activity change, negative = inhibition, usual class: inhibitors; actives 5.9% (n = 310,000); further: on the % scale 0 is the no-effect control and ±100 the full control effect
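A one-generation exposure of luciferase-tagged malaria parasites in RPMI 1640/Albumax erythrocyte culture, 37 C and 5% CO2. Inhibition is inferred from decreased luminescence after adding detection reagent.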
Pf growth 96h = Primary qHTS for delayed death inhibitors of the malarial parasite plastid, 96 hour incubation; P. falciparum luciferase reporter growth, 96 h; Potency, µM (top dose mostly 28.7 µM), inactives show top-dose activity change, negative = inhibition, usual class: inhibitors; actives 6.9% (n = 320,000); further: on the % scale 0 is the no-effect control and ±100 the full control effect
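Plates of compound plus infected erythrocytes (2% hematocrit, 0.05% parasitemia final) incubate 96 hours, 37 C, 5% CO2. Detection reagent added; reduced luminescence from the parasites' luciferase reporter flags inhibition.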
The depositor's hits bear a star; i = inactive; ? = inconclusive; · = no result shown; [ ] = remark or other dose. Rows were chosen to be rich in hits. Some 12% of all compounds tested hit in one or more screens of this group. Unless noted, the call rests on the fitted dose curve; in most records, active means well fitted curve in the direction sought with a large enough effect; inconclusive means small, poorly fitted or top-dose-only effect, or another doubt; inactive means no such curve, though single readings can be large; an effect the other way counts as inactive or inconclusive. Potency means the concentration at half of the fitted maximal effect.

SMILES	Sm TGR block	SARS PLpro yeast	AmpC no deterg	AmpC inh detg	Pf growth 48h	Pf growth 96h
Cc1ccc(S(=O)(=O)NC(=O)COc2ccccc2C)c(C)c1	3.9%	2.4%	-11.2%	2.6%	14.3%	-23.2%
CC1(c2ccc(OC(F)F)cc2)NC(=O)N(CC(=O)Nc2ccc(Cl)cc2F)C1=O (centres undefined)	9.4%	-0.6%	4.1%	?	39.1%	-4.6%
CCn1cc(CN2CCC(C(=O)Nc3ccc(Oc4cccnc4)cc3)CC2)c(C)n1	-8.9%	-2.2%	-18.3%	1.5%	?	5.1%
NS(=O)(=O)c1cccc(NC(=O)c2cccc(S(=O)(=O)N3CCCCCC3)c2)c1	·	5.2%	-21.7%	·	·	·
CCN(CC(=O)NCc1cccs1)C(=O)/C=C/c1cccc(Br)c1	-0.4%	-3.8%	8.1%	?	4.5%	-1.2%
CCCCNc1nc(N(C)c2ccccc2)nc(-n2ccnc2)n1	8.0%	-23.3%	3.9%	-1.3%	16.5µM*	0.0%
CN(C(=O)c1ccc(NC(=O)Cc2cccc(NC(=O)C3CCN(C(=O)CCc4ccccc4)CC3)c2)cc1)C1CCCC1	-1.5%	1.1%	74.3%	-4.3%	9.28µM*	1.85µM*
Cc1ccc(C)c(-n2cc(CNCCc3cnccn3)c(-c3ccccc3)n2)c1	14.7%	1.3%	61.3%	7.1%	7.38µM*	?
Cc1cccc(NC(=O)CSCC(=O)Nc2cc(Cl)ccc2N2CCOCC2)c1	-1.0%	-10.6%	50.8%	?	11.7µM*	?
O=C(/C=C/c1ccc2c(c1)OCO2)NCCSCc1c(Cl)cccc1Cl	-6.8%	-22.7%	-27.7%	3.8%	4.4%	4.5%
CC(=O)c1ccc(S(=O)(=O)Nc2ccc(C(=O)NCCCn3ccnc3)cc2)cc1	-34.8%	-4.3%	-26.3%	-14.5%	?	?
CCOc1ccc(-c2nc(Cn3c(=O)cc(C)c4c(C)nn(-c5ccc(C)cc5)c43)c(C)o2)cc1	3.8%	·	·	17.0%	·	·
COc1ccc(N2CCN(C(=S)Nc3cc(C)ccc3C)CC2)cc1	8.3%	-9.4%	-0.7%	-3.9%	9.7%	127.3%
CCS(=O)(=O)c1ncc(Cl)c(C(=O)N(Cc2ccccc2)c2ccc(OC)cc2)n1	39.8µM*	·	·	7.9%	·	·
CC[N+](C)(CC)CC(O)COCC1COc2ccccc2O1 (centres undefined)	-7.6%	-5.5%	-6.2%	-7.4%	?	14.6%
O=C1C(Cl)=C(NS(=O)(=O)c2ccc([N+](=O)[O-])cc2)C(=O)c2ccccc21	0.891µM*	-0.3%	-29.4%	?	?	5.22µM*
CC(C)Oc1ccc(S(=O)(=O)N2CCCCC2)cc1NC(=O)C1CSC2(C)CCC(=O)N12 (centres undefined)	-0.5%	1.7%	134.8%	-18.6%	11.7µM*	?
CCOC(=O)N1CCN(C(=O)CCn2nc(-c3ccccc3)ccc2=O)CC1	0.9%	-0.4%	15.0%	-9.5%	33.6%	-3.6%
N#Cc1cn(-c2ccccc2)nc1-c1cc2ccccc2oc1=O	9.4%	-1.2%	-21.4%	?	37.1%	·
COc1ccc(NC(C)=O)cc1S(=O)(=O)N1CCn2cccc2C1C (centres undefined)	25.1µM*	-0.6%	27.1%	-1.8%	?	-0.7%
Oc1ccccc1C(Nc1nccs1)c1ccc2cccnc2c1O (centres undefined)	1.26µM*	-6.7%	-58.0%	-8.0%	1.85µM*	2.62µM*
COc1ccc(-n2c(Cc3cccn3C)nnc2SCC(=O)Nc2ccccc2)cc1	?	-0.6%	?	-8.7%	11.7µM*	?
CCCCCC(=O)NC(=S)NC1C2CC3CC(C2)CC1C3 (centres undefined)	?	-2.2%	-46.5%	0.5%	4.65µM*	3.7µM*
COc1cccc(-c2nn(-c3ccc(C)cc3)cc2C(=O)NCC(c2cccs2)N2CCOCC2)c1 (centres undefined)	-17.9%	·	135.3%	-10.0%	3.29µM*	?
Cc1cc(C)c(NC(=O)C2CCN(C(=O)N3CCOc4ccccc43)CC2)c(C)c1	8.0%	·	·	18.1%	·	·
SMILES	Sm TGR block	SARS PLpro yeast	AmpC no deterg	AmpC inh detg	Pf growth 48h	Pf growth 96h
COc1cc2c(cc1OC)C1(CCCC1)CNC2c1cccc([N+](=O)[O-])c1 (centres undefined)	?	2.3%	-15.6%	-11.5%	?	3.29µM*
CCOc1ccc(CN2CCN(C/C=C/c3ccc(OC)cc3)CC2CCO)cc1 (centres undefined)	27.1%	0.4%	153.4%	-4.7%	-20.5%	11.9%
CCOC(=O)N1CCN(C2=C(NS(=O)(=O)c3ccc(C)cc3)C(=O)c3ccccc3C2=O)CC1	?	-3.2%	42.3%	-0.8%	8.28µM*	3.29µM*
COc1ccc(Nc2cc(C)nc(N)n2)cc1	5.2%	1.2%	-22.8%	?	?	?
COc1ccc(C(NC(=O)C(C)C)c2ccc3cccnc3c2O)cc1 (centres undefined)	-0.4%	?	-0.8%	-3.9%	?	?
COc1ccc(C(c2c(NC(=O)c3ccccc3)sc(C)c2C)N2CCN(CCO)CC2)cc1 (centres undefined)	-2.7%	9.9%	298.3%	7.4%	?	?
CCc1ccccc1NC(=O)Cn1c(=O)n(CCc2ccccc2)c(=O)c2sc3ccccc3c21	-5.0%	·	·	1.1%	·	·
Cc1cccc(OCC(=O)N(Cc2ccc(C(C)(C)C)cc2)Cc2ccco2)c1	9.1%	·	·	28.8%	·	·
Cc1ccnc(NC(=S)NC(=O)c2cccs2)c1	4.5%	-29.7%	-30.9%	?	185.4%	?
CC(C)C(=O)NC(Nc1cccc([N+](=O)[O-])c1)C(Cl)(Cl)Cl (centres undefined)	·	1.1%	?	-5.1%	1.85µM*	22.7%
CN(CCOc1ccccc1)CC(=O)Nc1ccc(Cl)c(S(=O)(=O)N(C)C)c1	6.9%	2.0%	46.0%	?	-18.8%	9.28µM*
CCN(CC(=O)Nc1c(F)cccc1F)C(=O)/C=C/c1cn(Cc2ccccc2)nc1-c1cccnc1	10.1%	25.6%	81.8%	-6.1%	?	?
O=C(NCc1ccco1)C(c1ccccc1)N(Cc1cccnc1)C(=O)Cn1nnc2ccccc21 (centres undefined)	39.8µM*	-7.1%	-17.0%	?	-14.9%	·
CC(C)(C)[C@@H]1C=C(C(=O)N2CCN(Cc3ccc4c(c3)OCO4)CC2)O[C@H](OCc2ccc(CO)cc2)C1	-1.4%	-2.6%	146.2%	6.3%	10.4µM*	11.7µM*
COc1ccc(-c2c([C@H]3[C@H]4C=CC[C@@H](C)[C@@H]4C(=O)N3Cc3ccccc3)ccc3ccccc23)cc1	-9.4%	4.2%	-6.5%	-4.1%	7.38µM*	9.28µM*
CCOC(=O)C(NC(C)=O)C(OC(C)=O)c1cccc(N(CCO)CCO)c1 (centres undefined)	-23.1%	11.0%	-2.0%	-7.6%	28.4%	·
COc1ccc(N2CCN(C(=O)C3CCN(S(=O)(=O)c4cccc5nonc45)CC3)CC2)cc1	-11.7%	·	·	0.5%	·	·
Cc1nc2c(c(C)nn2C(C)(C)C)c(C)c1CCC(=O)Nc1ccc(Br)cc1Br	-2.9%	·	·	-0.5%	·	·
O=C(NCc1ccco1)c1cccc(S(=O)(=O)N2CCOCC2)c1	?	4.5%	-11.2%	-6.1%	11.3%	·
Cc1cc(C(=O)CS(=O)(=O)c2ccc(F)cc2)cc(C)c1OC(=O)N(C)C	-1.6%	3.8%	42.1%	-4.5%	i	148.5%
